Test [1] concerns HaCat. The test is described as follows: Cytotoxic Profiling of Annotated Libraries Using Quantitative High-Throughput Screening (AID 1296008). To be noted: Five cell lines viability, CellTiter-Glo ATP luminescence, 48-72 h; max response: active compounds read low. An outline of the steps:
(§1)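 Cells exposed to compounds for 48 or 72 hr at 37 degrees Celsius. Viability read as ATP-coupled luminescence with CellTiter-Glo after 10 min at room temperature.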
For orientation: ATP-based viability assays read luminescence as a measure of living cells.

For a further test, the system named is KB-3-1. The description is as above. The conditions noted are these: Five cell lines viability, CellTiter-Glo ATP luminescence, 48-72 h; max response: active compounds read low. An outline of the steps:
as §1

The test system of a further test is NIH3T3. Described as above. To be noted: Five cell lines viability, CellTiter-Glo ATP luminescence, 48-72 h; max response: active compounds read low. An outline of the steps: as §1
Test [2] concerns HACAT. The test is described as follows: qHTS assay to identify novel small-molecules to repurpose for Merkel cell carcinoma treatment (AID 1296009). The conditions noted are these: MCC and control cell lines, CellTiter-Glo viability, 72 h; at 44.8 µM (top of the series) unless noted. An outline of the steps:
(§2)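 Cells were incubated with compound for 72 hr at 37 degree celsius before CellTiter-Glo addition. Luminescence was normalized with no-cell wells as full cytotoxicity and DMSO as baseline.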

In the next test the test system is MCC-13. The test is described as above. The conditions noted are these: MCC and control cell lines, CellTiter-Glo viability, 72 h; series mostly up to 46 µM. Summed up:
as §2

The subject of another test is MCC-26. Described as above. The conditions noted are these: MCC and control cell lines, CellTiter-Glo viability, 72 h; series mostly up to 46 µM. An outline of the steps:
as §2

A further test concerns MKL-1. The description is as above. To be noted: MCC and control cell lines, CellTiter-Glo viability, 72 h; series mostly up to 46 µM. An outline of the steps:
as §2

For the next test, the system named is MKL-2. The description is as above. The conditions noted are these: MCC and control cell lines, CellTiter-Glo viability, 72 h; series mostly up to 46 µM. An outline of the steps:
as §2

The record followed here is PubChem BioAssay (NCATS).

Several values for one entry are separate records, joined by “and”; a condition that tells them apart may be missing. Identical values can stand only once. Inconclusive results are not listed. A number with no mark means an inactive call. Activity calls are given as the source filed them. Calls come from the whole dose curve; as a rule, active = well fitted inhibition curve with a large enough effect; inconclusive = small, poorly fitted or top-dose-only effect; inactive = flat fitted curve, though single readings scatter.
% is set by controls: 0 for no effect and ±100 for the full control effect; potency is the fitted concentration of half-maximal effect.
Note: nearly all actives have a fitted effect of over 60% in size.

Take `CCC(C)N(C)C(=O)c1cc2ccccc2c(-c2ccccc2Cl)n1` (centres undefined): the outcome with HaCat [1] and in the test on HACAT [2] was inactive. Besides, the max response with KB-3-1 is 3.08%; in the test with NIH3T3, -14%. For the same molecule, the Potency result in the test on MCC-13, in the test on MCC-26, with MKL-1 and in the test on MKL-2 was “inactive” in each case.
Turning to `COc1nc(-c2ccc3c(c2)OCO3)n(-c2ccc(NC(=O)CSc3ccccc3)cc2)n1`, the outcome in the test on HaCat [1] and in the test on HACAT [2] was inactive. Besides, the max response is -3.01% and -18.6% with KB-3-1; -26.7% with NIH3T3. Moreover, the Potency result in the test on MCC-13, with MKL-1 and with MKL-2 was “inactive” in each case.
Consider `NC(=O)c1ccc(-c2nc(-c3ccc4c(c3)OCO4)c(-c3ccccn3)[nH]2)cc1`, for which the molecule was called inactive with HaCat [1] and in the test with HACAT [2]. The max response in the test on KB-3-1 was -0.83%; with NIH3T3, -25.4%. Moreover, the Potency entry in the test on MCC-13, with MCC-26, in the test on MKL-1 and in the test on MKL-2 was “inactive” each time.
In the case of `Cc1ccccc1C(C(=O)NC1CCCC1)N(C(=O)Cn1cnc2ccccc21)c1cccc(F)c1` (centres undefined), the result with HaCat [1], in the test on NIH3T3 and with HACAT [2] was inactive. The max response with KB-3-1 was 7.7%. Also, the Potency result with MCC-13, with MCC-26, in the test with MKL-1 and with MKL-2 was “inactive” each time.
Regarding `CN(C)c1ccc(C2Nc3ccc4ccccc4c3C3=C2C(=O)CC(C)(C)C3)cc1Br` (centres undefined), the max response in the test with HaCat [1] was -24.3% and -7.34%; in the test on KB-3-1, 1.11% and -17.2%; with NIH3T3 it was -6.99% and -2.22%. The Potency entry in the test on MCC-13, with MCC-26, with MKL-1 and with MKL-2 was “inactive” throughout.
As for `c1ccc(-c2nn3c(c2-c2ccnc4cc(OCCN5CCOCC5)ccc24)CCC3)nc1`, the max response with HaCat [1] is -14.5%; in the test on KB-3-1 it was 6.43%. The Potency in the test with NIH3T3 is 5.26 µM (active). The Potency result in the test with MCC-13, in the test on MCC-26, in the test with MKL-1 and in the test on MKL-2 was “inactive” in each case.
As to `COc1cc(F)c(F)c(Nc2ccc(I)cc2F)c1NS(=O)(=O)C1(C[C@H](O)CO)CC1`, the call in the test with KB-3-1 was inactive. Further, in the test with NIH3T3, the max response was -9.12%. Moreover, the Potency result in the test with MCC-13, in the test on MCC-26, with MKL-1 and in the test with MKL-2 was “inactive” in each case.
As to `COc1cc(Oc2ccnc3cc(OC)c(OC)cc23)ccc1NC(=O)NC(C)c1nccs1` (centres undefined), the molecule was called inactive with HaCat [1], in the test on NIH3T3 and in the test with HACAT [2]. For the same molecule, the Potency result in the test with MCC-13, in the test with MCC-26, in the test with MKL-1 and in the test with MKL-2 was “inactive” in each case.
Consider `Nc1nccc(-c2ccc3noc(-c4ccc(Cl)cc4)c3c2)n1`, for which the max response was -32.6% with HaCat [1], 5.59% in the test on KB-3-1 and -8.8% in the test with NIH3T3. The Potency result with MCC-13, with MCC-26, in the test on MKL-1 and in the test on MKL-2 was “inactive” throughout.
Consider `Nc1ncnc2nc(-c3ccc(N4CCOCC4)nc3)cc(-c3cccc(Br)c3)c12`, for which the max response with HaCat [1] was 3.01%; with NIH3T3, 1.04%. In addition, in the test on KB-3-1, the call was inactive. For the same molecule, the Potency result with MCC-13, with MCC-26, with MKL-1 and with MKL-2 was “inactive” in each case.
Take `CC(C)(C)OC(=O)CN(Cc1ccc(Cl)cc1)Cc1ccc([N+](=O)[O-])s1`: the call in the test with HaCat [1] and with HACAT [2] was inactive. For the same molecule, the max response is 0.3% in the test on KB-3-1 and 1.62% in the test with NIH3T3. In addition, the Potency entry with MCC-13 and in the test on MKL-1 was “inactive” in each case.
For `Cc1ccc(NC(=O)c2cccc(C(C)(C)C#N)c2)cc1Nc1ccc2ncn(C)c(=O)c2c1`, the Potency in the test with HaCat [1] is 13.2 µM (active); with NIH3T3 it was 16.6 µM (active). For the same molecule, the Potency entry in the test on MCC-26, in the test with MKL-1 and in the test on MKL-2 was “inactive” throughout.
As for `CCOC(=O)N[C@@H]1CC[C@@H]2[C@@H](C1)C[C@H]1C(=O)O[C@H](C)[C@H]1[C@@H]2C=Cc1ccc(-c2cccc(F)c2)cn1`, the max response in the test on NIH3T3 is -8.03%. The Potency result with MCC-13, in the test on MCC-26 and in the test on MKL-1 was “inactive” in each case. The Potency in the test with MKL-2 was 20.9 µM (active).
On to `CCOC(=O)C1=C[C@]2(CC)CCCN3CCc4c(n1c1ccccc41)[C@@H]32`, for which the max response with HaCat [1] is -26.7% and -18%; in the test on KB-3-1 it was 2.59% and -10.9%; with NIH3T3, -12.6%. For the same molecule, the Potency result in the test on MCC-13, in the test with MCC-26 and in the test with MKL-1 was “inactive” each time.
Consider `CC(C)C[C@H](NC(=O)[C@@H](O)[C@H](N)Cc1ccccc1)C(=O)O`, for which the Potency result in the test on MCC-13 and in the test on MKL-1 was “inactive” each time.
With `CCn1cc(C(=O)O)c(=O)c2cc(F)c(N3CCNC(C)C3)c(F)c21` (centres undefined), the outcome with HACAT [2] was inactive. Besides, the Potency result with MCC-13, in the test on MCC-26, with MKL-1 and in the test on MKL-2 was “inactive” each time.
For the molecule `Nc1cccc(S(=O)(=O)N2CCCN(S(=O)(=O)c3ccc4c(c3)OCCO4)CC2)c1`, the figures for the max response with HaCat [1], in the test on KB-3-1 and with NIH3T3 were -12.2%, -7.85% and -8.98%, respectively. For the same molecule, the Potency entry in the test on MCC-13, in the test with MKL-1 and in the test with MKL-2 was “inactive” in each case.
`COc1cc2nccc(Oc3ccc(NC(=O)NC4CC4)c(Cl)c3)c2cc1C(N)=O`: the max response in the test with HaCat [1] is -5.23% and -15.3%. Moreover, the molecule was classed as inactive in the test on KB-3-1. The Potency in the test on NIH3T3 was 14.8 µM (active) and 4.11 µM (active); in the test with MKL-1, 2.64 µM (active); in the test with MKL-2, 9.35 µM (active).
As for `OCCC#Cc1nc(-c2ccc(F)cc2)c(-c2ccncc2)n1CCCc1ccccc1`, the max response in the test on HaCat [1] was 4.71%; in the test on KB-3-1, 6.14%. Moreover, the molecule was called inactive with NIH3T3. The Potency result in the test with MCC-13, in the test on MCC-26 and in the test on MKL-1 was “inactive” throughout.
For the molecule `O=S(=O)(N=Cc1c(O)ccc2ccccc12)c1cccs1`, the values for the max response in the test with HaCat [1] and in the test on KB-3-1 were -24.1% and 0.0321%, respectively. Further, the molecule was classed as inactive in the test on NIH3T3. The Potency result in the test on MCC-13, in the test on MKL-1 and in the test on MKL-2 was “inactive” each time.
For the molecule `COCCNCCCn1c(C(=O)CF)c(-c2ccc(C)cc2)c2c(N)ncnc21`, the figures for the max response in the test on HaCat [1] and in the test on KB-3-1 were -0.681% and -1.17%, respectively. Moreover, the Potency entry in the test on MCC-13, in the test on MCC-26, in the test with MKL-1 and with MKL-2 was “inactive” throughout.
With `Cn1c(=O)c(F)c(Nc2ccc(I)cc2F)c2c(=O)n(C[C@@H](O)CO)cnc21`, in the test with HaCat [1], the Potency is 0.833 µM (active). Moreover, the max response with KB-3-1 is -4.57%. Moreover, the Potency entry in the test with MCC-26 and in the test with MKL-1 was “inactive” throughout.
In the case of `COc1ccc2c3n(c(=NC(=O)c4cccnc4)nc2c1OC)CCN3`, the Potency with HaCat [1] is 10.5 µM (active). The max response with KB-3-1 was -17.8%. The Potency result with MCC-13, in the test on MCC-26, with MKL-1 and in the test with MKL-2 was “inactive” in each case.
In the case of `NC(=O)c1ccc(-c2nc(-c3ccc4c(c3)OCCO4)c(-c3ccccn3)[nH]2)cc1`, the figures for the max response in the test on HaCat [1] and in the test with NIH3T3 were -0.259% and -6.71%, respectively. The Potency result in the test with MCC-13, in the test on MCC-26 and with MKL-1 was “inactive” in each case.
For the molecule `O=C(C=Cc1ccc(/C=C/C(=O)Nc2ccc(C3=NCCN3)cc2)cc1)Nc1ccc(C2=NCCN2)cc1`, in the test on HaCat [1], the max response is -9.67%. For the same molecule, the call in the test on KB-3-1 and with NIH3T3 was inactive. Moreover, the Potency entry with MCC-13, in the test with MKL-1 and in the test with MKL-2 was “inactive” throughout.
With `CN(C)c1ccc(Nc2nc(N)n(C(=O)c3c(F)cccc3F)n2)cc1`, in the test with NIH3T3, the Potency was 10.5 µM (active). Further, the Potency entry with MCC-26 and in the test on MKL-2 was “inactive” throughout.
